Shown are actives, neighbours in structure and some others; about 27% of the full set was active somewhere.
CYP2C19 act: cytochrome P450 2C19 (human) activation; P33261; recombinant CYP2C19, luciferin-H EGE luminescence; active compounds read high; 0 = fully inhibited enzyme, 1 = untreated enzyme; activation factor at 5 µM; 96,000 tested, under 10 active; AID 1025;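 active means activation factor of at least 2 at 5 µM in the primary screen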;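 further: 0 = wells with 2.5 mM tranylcypromine and 1 = vehicle-only wells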
Target sequence (P33261 whole entry, looked up): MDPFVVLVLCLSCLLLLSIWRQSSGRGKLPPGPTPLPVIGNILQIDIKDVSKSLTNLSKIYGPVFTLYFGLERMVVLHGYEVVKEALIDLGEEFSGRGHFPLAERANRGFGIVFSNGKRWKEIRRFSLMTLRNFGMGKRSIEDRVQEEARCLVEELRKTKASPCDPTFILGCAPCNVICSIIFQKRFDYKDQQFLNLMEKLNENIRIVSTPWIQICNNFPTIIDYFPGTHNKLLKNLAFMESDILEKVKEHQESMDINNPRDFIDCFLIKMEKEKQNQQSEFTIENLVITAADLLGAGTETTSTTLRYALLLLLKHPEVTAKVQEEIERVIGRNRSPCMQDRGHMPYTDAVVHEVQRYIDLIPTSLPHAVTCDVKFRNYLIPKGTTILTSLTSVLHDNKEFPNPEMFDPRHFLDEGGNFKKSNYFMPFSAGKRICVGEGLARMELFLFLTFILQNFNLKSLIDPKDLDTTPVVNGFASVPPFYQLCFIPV
sEH act: increases human soluble epoxide hydrolase activity; purified human sEH enzymatic activity, activator screen; 91,000 compounds, 0.04% hits; activation, % at 2 µM; AID 717; P34913; in the data active means activation above about 37%
CYP2C9 inhib: inhibitors of human CYP2C9. P11712. CYP2C9 Supersomes, luciferin-H conversion, luminescence. inhibition, % at 5 µM. 96,000 compounds, 20% hits. AID 777;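 active means blocking of liver enzyme CYP2C9 beyond about 50% at 5 µM, limit read from the data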
CYP2C19 inh: inhibitors of human CYP2C19 | P33261 | 96,000 compounds, 21% hits | CYP2C19 Supersomes, luciferin-H EGE luminescence, 30 min | inhibition, % at 5 µM | AID 778;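 active means CYP2C19 inhibition above a set limit at 5 µM in the primary screen, cut at about 50% in these data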;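 further: plate controls were negative control wells for no effect and 2.5 mM tranylcypromine positive control for full effect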
sEH inhibitor: inhibitors of human soluble epoxide hydrolase; 91,000 compounds, 0.34% hits; recombinant human sEH enzymatic activity assay; P34913; inhibition, % at 2 µM; in the data active means inhibition above about 80%
CYP2C9 act: activators of human CYP2C9; recombinant CYP2C9, luciferin-H conversion, luminescence; active compounds read high; factor 1 = untreated enzyme, 0 = blocked; activation factor at 5 µM; 96,000 compounds, 1.4% hits; AID 1024;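 active means activation factor of 2 or more for CYP2C9 at a 5 µM dose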;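 further: 0 = sulfaphenazole-blocked wells and 1 = vehicle-only wells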
The depositor's hits bear a star; . = not tested or not shown.

SMILES	CYP2C19 act	sEH act	CYP2C9 inhib	CYP2C19 inh	sEH inhibitor	CYP2C9 act
COc1ccccc1CNC(=O)c1ccc(CNc2c(N3CCCC3)c(=O)c2=O)cc1	1	.	-5	-1	.	1
COc1ccc(-c2cc(CCCC(=O)N3CCN(c4ccc(OC)cc4)CC3)no2)cc1	0.3	.	71*	70*	.	0.3
Cc1cccc2cc(CN(Cc3ccc(F)cc3)C(=O)N3CCOCC3)c3nnnn3c12	0.9	-16	32	12	13	0.7
COC(=O)c1ccc(Cc2ccc(C(=O)OC)o2)o1	0.8	.	6	20	.	0.9
Cc1nc(SCC(=O)NCc2ccco2)nc(C)c1C	0.7	.	-19	28	.	1.2
CCOc1ccc(N2CC(=O)Nc3ccccc3NCC2=O)cc1	0.9	13	12	9	-14	0.9
O=S(=O)(c1ccc(Cl)cc1Br)N1CCCCC1	0.1	6	-85	87*	-3	1.8
CC1c2[nH]c3ccccc3c2CCN1C(=O)Nc1ccccc1 (stereo unspecified)	.	12	.	.	-10	.
Cc1cc(C)n2nc(SCC(=O)N/N=C/c3ccc(F)cc3)nc2n1	0.8	-15	-3	25	16	1
CC(C)c1cc(NC(=O)C(C)(C)C)cc(C(C)C)c1O	1.1	-3	-25	-8	3	1.3
COc1cc(NC(=O)CN2CCN(S(=O)(=O)c3ccc(C(C)C)cc3)CC2)cc(OC)c1	0.3	-7	30	74*	9	0.7
CNc1oc(-c2ccc(OCc3ccccc3)cc2)nc1C#N	1.1	6	-124	-8	-8	2.2*
Cc1cc(C)n(Cc2n[nH]c(=S)n2Cc2ccccc2)n1	0.7	-8	14	26	11	0.9
C=CCN1C(=O)/C(=C2/Sc3ccccc3N2C)SC1=Nc1c(C)n[nH]c1C	0.9	0	25	12	-2	0.8
COc1ccc(C2Nc3ccccc3C(=O)N2c2ccc(C)cc2)cc1Cn1nnc2ccccc21 (stereo unspecified)	0.5	6	81*	51*	-3	0.2
CCCCOc1ccccc1NC(=O)c1ccco1	0.5	21	0	52*	-21	1
C=CCN1C(=O)CSc2ccc(C(=O)NCCC3=CCCCC3)cc21	0.7	-89	52*	26	89*	0.5
CCn1c(SCc2cc(=O)[nH]c3ccccc23)nc2c1c(=O)n(C)c(=O)n2C	.	6	.	.	-8	.
COC(=O)c1ccc(NC(=O)CSc2n[nH]c(-c3ccncc3)n2)cc1	0.6	-10	95*	40	14	0.1
C=CCNC(=O)CC(=O)N/N=C/c1ccc(C(=O)OC)cc1	1	8	-5	-4	-5	1.1
Cc1nc(NCc2ccco2)nc2c1C(=O)CC(C)C2 (stereo unspecified)	1	0	21	3	2	0.8
Cc1cc(C)n(-c2nc3ccccc3c(=O)n2OCc2ccc(Cl)cc2)n1	0	-8	26	98*	8	0.7
COc1cccc(CNC(=O)c2ccccc2N)c1	0.2	0	9	78*	3	0.9
N#CC(C(=O)c1ccco1)c1ccccn1 (stereo unspecified)	1	7	28	-2	-4	0.7
CCOC(=O)c1c(C)sc2c1N(C(=O)CN(CC)CC)c1cc(Cl)ccc1S2	0.3	7	70*	70*	-6	0.3
SMILES	CYP2C19 act	sEH act	CYP2C9 inhib	CYP2C19 inh	sEH inhibitor	CYP2C9 act
Cc1cc(C(=O)NCc2cc(C)n(C)n2)sc1-c1ccccc1	0.4	-71	9	59*	72	0.9
COC(=O)c1nn(-c2ccccc2)c(Sc2ccc(C)cc2)c1/C=N/O	1	0	10	0	2	0.9
COc1ccc(Oc2ccccc2/C=N/O)cc1	0.3	-15	-18	70*	15	1.2
Nc1ncnc2c1ncn2CCN1CCOCC1	0.1	2	48	90*	-4	0.5
CS/C(=N\S(=O)(=O)c1cccs1)Nc1ccc(N2CCOCC2)cc1	1	-8	5	2	8	0.9
Cn1c(CNC2CCCCC2)c(C#N)c2ccccc21	0.4	3	30	55*	-4	0.7

Assay outcomes (PubChem BioAssay)
